Data on 26 molecules can be found in PubChem BioAssay AID1745853 (National Center for Advancing Translational Sciences (NCATS), 2022).

What all share (assay): Primary Screen for Target Class Profiling of Small Molecule Inhibitors of Methyltransferases
The target in assay [1] is Catechol O-methyltransferase (Homo sapiens) (UniProt P21964). The conditions noted are these: purified enzyme, MTase-Glo SAH luminescence; activity change, negative = inhibition: at 40 µM, stronger effect = lower value; outcome: 40 uM. Put shortly:
(§1)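 Each enzyme was reacted with SAM and its substrate, with compounds tested once at 40 uM; SAH formed was read by MTase-Glo luminescence.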

The target in assay [2] is Glycine N-methyltransferase (Homo sapiens) (UniProt Q14749). As to conditions: purified enzyme, MTase-Glo SAH luminescence; measured here: GNMT inhibition; at 40 µM; stronger effect = lower value. The essentials: as §1
Sequence of Glycine N-methyltransferase (Homo sapiens) (Q14749 whole entry, looked up): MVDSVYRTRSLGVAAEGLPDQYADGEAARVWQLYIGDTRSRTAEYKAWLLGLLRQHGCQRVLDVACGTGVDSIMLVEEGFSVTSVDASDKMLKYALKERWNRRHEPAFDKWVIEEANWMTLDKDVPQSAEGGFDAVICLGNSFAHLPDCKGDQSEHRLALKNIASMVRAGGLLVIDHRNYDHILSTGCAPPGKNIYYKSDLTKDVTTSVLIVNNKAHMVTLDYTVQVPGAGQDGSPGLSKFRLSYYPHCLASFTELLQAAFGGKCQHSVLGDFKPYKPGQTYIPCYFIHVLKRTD
The target of assay [3] is Guanidinoacetate N-methyltransferase (Homo sapiens) (UniProt Q14353). The conditions noted are these: purified enzyme, MTase-Glo SAH luminescence; measured here: GAMT inhibition; at 40 µM; stronger effect = lower value. The essentials: as §1
Assay [4] concerns the target Histamine N-methyltransferase (Homo sapiens) (UniProt P50135). The conditions noted are these: purified enzyme, MTase-Glo SAH luminescence; measured here: HNMT inhibition; at 40 µM; stronger effect = lower value. The essentials:
as §1

Assay [5] concerns the target Nicotinamide N-methyltransferase (Homo sapiens) (UniProt P40261). The conditions noted are these: purified enzyme, MTase-Glo SAH luminescence; measured here: NNMT inhibition; at 40 µM; stronger effect = lower value. The essentials: as §1
For assay [6], the target named is Phenylethanolamine N-methyltransferase (Homo sapiens) (UniProt P11086). As to conditions: purified enzyme, MTase-Glo SAH luminescence; measured here: PNMT inhibition; at 40 µM; stronger effect = lower value. The essentials:
as §1

Among all 25,000 compounds or so, about 970 (3.9%) were called active. Inconclusive results (about 8%) are left out. How the calls were made is not given here. Only a selection was taken, and actives are over-represented in it overall.
On the % scale 0 is the no-effect control and ±100 the full control effect.

Sequence of Nicotinamide N-methyltransferase (Homo sapiens) (P40261 whole entry, looked up): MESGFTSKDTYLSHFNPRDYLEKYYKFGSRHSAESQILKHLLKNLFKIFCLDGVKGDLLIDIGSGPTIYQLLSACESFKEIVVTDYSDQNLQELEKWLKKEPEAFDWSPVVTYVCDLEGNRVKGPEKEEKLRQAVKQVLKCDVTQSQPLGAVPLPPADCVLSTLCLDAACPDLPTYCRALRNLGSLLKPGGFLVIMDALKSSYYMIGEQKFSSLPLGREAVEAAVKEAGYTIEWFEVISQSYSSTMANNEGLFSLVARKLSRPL
Sequence of Catechol O-methyltransferase (Homo sapiens) (P21964 whole entry, looked up): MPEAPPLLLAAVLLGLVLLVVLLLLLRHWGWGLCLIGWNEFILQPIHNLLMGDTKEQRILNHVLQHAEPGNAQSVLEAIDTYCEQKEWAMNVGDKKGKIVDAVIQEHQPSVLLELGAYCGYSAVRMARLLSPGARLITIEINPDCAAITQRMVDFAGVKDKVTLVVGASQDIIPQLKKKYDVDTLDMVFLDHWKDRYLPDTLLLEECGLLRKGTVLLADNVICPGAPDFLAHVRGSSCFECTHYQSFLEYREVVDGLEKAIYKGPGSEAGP
Sequence of Phenylethanolamine N-methyltransferase (Homo sapiens) (P11086 whole entry, looked up): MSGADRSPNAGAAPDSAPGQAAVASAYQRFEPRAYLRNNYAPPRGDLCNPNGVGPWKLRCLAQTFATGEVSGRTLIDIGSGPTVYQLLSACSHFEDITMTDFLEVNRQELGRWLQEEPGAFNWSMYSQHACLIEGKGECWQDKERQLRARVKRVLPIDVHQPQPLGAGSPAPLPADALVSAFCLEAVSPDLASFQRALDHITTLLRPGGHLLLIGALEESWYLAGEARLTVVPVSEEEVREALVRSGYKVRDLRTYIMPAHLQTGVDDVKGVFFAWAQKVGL
Sequence of Histamine N-methyltransferase (Homo sapiens) (P50135 whole entry, looked up): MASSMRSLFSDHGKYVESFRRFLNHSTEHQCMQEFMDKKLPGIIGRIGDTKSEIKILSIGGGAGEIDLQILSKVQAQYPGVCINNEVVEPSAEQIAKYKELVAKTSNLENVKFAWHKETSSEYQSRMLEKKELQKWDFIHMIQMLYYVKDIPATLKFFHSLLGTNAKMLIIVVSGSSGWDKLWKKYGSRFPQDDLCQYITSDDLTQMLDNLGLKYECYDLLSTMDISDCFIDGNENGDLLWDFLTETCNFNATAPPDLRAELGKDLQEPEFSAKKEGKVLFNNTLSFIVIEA

As for `CN(Cc1cc(C2CC2)n[nH]1)C(=O)C(c1ccc(F)cc1)N(C)C` (stereo not given), the activity change, negative = inhibition in assay [1] is 3.85% (inactive); in assay [2], 1.91%; in assay [3], -0.305%; in assay [4] it was 1.69%; in assay [5], 0.211%; in assay [6] it was 2.27%.

In the case of `CC(=O)c1ccc2c(c1)[C@H](NC(=O)c1ccc(F)c(Cl)c1)[C@H](O)C(C)(C)O2`, the activity change, negative = inhibition in assay [1] is -7.4% (inactive); in assay [2], -1.85%; in assay [3], -7.24%; in assay [4] it was -2.99%; in assay [5] it was -18.7%; in assay [6], -13.1%.

In the case of `COc1ccc(CNc2nc3c(S(=O)(=O)c4ccc(C)cc4)nnn3c3ccccc23)cc1`, the activity change, negative = inhibition was -0.038% (inactive) in assay [1]; -2.81% in assay [2]; 0.613% in assay [3]; 3.99% in assay [4]; 0% in assay [5]; -4.71% in assay [6].

For `Cc1noc(C)c1S(=O)(=O)NCCC1CN(c2cnn(C)c(=O)c2)CCO1` (stereo not given), the activity change, negative = inhibition was 4.53% (inactive) in assay [1]; -1.17% in assay [2]; -2.35% in assay [3]; 0.773% in assay [4]; -1.18% in assay [5]; 5.68% in assay [6].

Take `Cc1ccc(COc2ccc3c(-c4ccccc4)cc(=O)oc3c2)cc1`: the activity change, negative = inhibition in assay [1] is 1.55% (inactive); in assay [2], -1.02%; in assay [3] it was 8.91%; in assay [4] it was 3.98%; in assay [5], 6.08%; in assay [6] it was -3.92%.

For the molecule `Cn1nccc1C(=O)N1CCC(Cc2nc(C3CC3)n[nH]2)C1` (stereo not given), the activity change, negative = inhibition was -2.8% (inactive) in assay [1]; -3.99% in assay [2]; -1.84% in assay [3]; -1.69% in assay [4]; -5.4% in assay [5]; -4.14% in assay [6].

In the case of `CCCS(=O)(=O)N1CCCC(OCc2noc(C3CCOCC3)n2)C1` (stereo not given), the activity change, negative = inhibition in assay [1] was -3.2% (inactive); in assay [2], -4.75%; in assay [3], -6.9%; in assay [4], -3.01%; in assay [5], -9.35%; in assay [6], -7.82%.

Take `CC(=O)N(C1CCOCC1)C1CCN(S(=O)(=O)c2ccc3c(c2)OCCO3)CC1`: the activity change, negative = inhibition in assay [1] was 14.5% (inactive); in assay [2], 6.17%; in assay [3], 0%; in assay [4], 15.9%; in assay [5], 5.83%; in assay [6], 10%.

`COc1ccc(OC)c(CCNC(=O)CCn2ccc3cc(S(=O)(=O)N4CCCC4)ccc32)c1`: the activity change, negative = inhibition in assay [1] was 1.88% (inactive); in assay [2], 1.91%; in assay [3], 4.56%; in assay [4], 3.65%; in assay [5] it was -0.408%; in assay [6] it was 0.497%.

Take `COc1cc2ncnc(Nc3cccc(Cl)c3F)c2cc1OC(=O)N1CCN(C)C[C@H]1C`: the activity change, negative = inhibition in assay [1] was -20.9% (inactive); in assay [2], -14.7%; in assay [3], 0.224%; in assay [4], -20.1%; in assay [5], -5.9%; in assay [6] it was -15.1%.

As for `COc1cccc(-c2nnc3n(CCc4ccccc4)c(=O)c4ccccc4n23)c1O`, the activity change, negative = inhibition in assay [1] is 0.892% (inactive); in assay [2], -4.84%; in assay [3], 0.066%; in assay [4], 2.53%; in assay [5], -3.08%; in assay [6], 0.274%.

`O=C(/C=C/c1ccc(CN(CCO)CCc2c[nH]c3ccccc23)cc1)NO`: the activity change, negative = inhibition in assay [1] is 19.6% (active); in assay [2] it was -17.2%; in assay [4] it was -68.8%; in assay [5], -31%; in assay [6] it was 12.3%.

With `COc1ccc(C(=O)N2CCC3(CC2)CCC(O)(CN(C)C)CC3)cc1OC`, the activity change, negative = inhibition in assay [1] was 2.82% (inactive); in assay [2], -0.206%; in assay [3], -1.89%; in assay [4], -18.9%; in assay [5], -5.54%; in assay [6] it was -1.06%.

On to `CCNC(=O)N1CC[C@H]2CC(=O)N(Cc3cccnc3)CC[C@H]2C1`, for which the activity change, negative = inhibition was -8.99% (inactive) in assay [1]; -6.64% in assay [2]; -7.68% in assay [3]; -5.27% in assay [4]; -14.8% in assay [5]; -11.5% in assay [6].

Regarding `O=c1c2ccccc2n2c(=O)n(Cc3ccccc3)nc2n1Cc1ccc(F)cc1`, the activity change, negative = inhibition in assay [1] was 6.23% (inactive); in assay [2] it was 9.17%; in assay [3], 3.06%; in assay [4], 12.4%; in assay [5], 6.51%; in assay [6], 5.22%.

`CC1CCN(S(=O)(=O)c2ccc3c(ccn3CCC(=O)N3CCN(c4ccccn4)CC3)c2)CC1`: the activity change, negative = inhibition was -2.75% (inactive) in assay [1]; -6.24% in assay [2]; -4.09% in assay [3]; -2.6% in assay [4]; -7.95% in assay [5]; -2.86% in assay [6].

Take `CC1(C(=O)NC2CCCCC2)Cn2c(ccc2-c2ccccc2)C(=O)N1CCC1=CCCCC1` (stereo not given): the activity change, negative = inhibition in assay [1] was 6.36% (inactive); in assay [2] it was 9.19%; in assay [3], 0.753%; in assay [4], 8.84%; in assay [5] it was 8.48%; in assay [6], 6.08%.

As to `CCOC(=O)c1cc2n(n1)CC(C)(C(=O)NCc1ccccc1)N(CCCc1ccccc1)C2=O` (stereo not given), the activity change, negative = inhibition in assay [1] was -0.428% (inactive); in assay [2], 1.98%; in assay [3], 0%; in assay [4] it was 4.53%; in assay [5], -4.41%; in assay [6] it was 0.451%.

As to `CCCn1c(=O)c2ccc(C(=O)NC(C)CC)cc2n2c(=O)n(CC(=O)Nc3cc(C)cc(C)c3)nc12` (stereo not given), the activity change, negative = inhibition in assay [1] was 4.21% (inactive); in assay [2], 2.22%; in assay [3] it was 5.41%; in assay [4], 6.27%; in assay [5], 0.889%; in assay [6] it was 3.91%.

Take `COc1ccc(CN2C(=O)c3cc4sccc4n3CC2(C)C(=O)NC2CCCCC2)cc1` (stereo not given): the activity change, negative = inhibition in assay [1] is -1.71% (inactive); in assay [2], -4.01%; in assay [3], 4.64%; in assay [4] it was 0.743%; in assay [5], 0.231%; in assay [6], -2.93%.

In the case of `O=C(NCc1cc2n(n1)CCCN(C1CCCCC1)C2)c1cccc(F)c1`, the activity change, negative = inhibition in assay [1] is -1.85% (inactive); in assay [2], -1.07%; in assay [3], -0.04%; in assay [4] it was -13%; in assay [5], -2.3%; in assay [6], 3.54%.

For the molecule `CCOC(=O)c1cc2n(n1)CC(C)(C(=O)NCc1ccc(F)cc1)N(Cc1ccccc1OC)C2=O` (stereo not given), the activity change, negative = inhibition in assay [1] was -3.88% (inactive); in assay [2], -3.75%; in assay [3], 3.18%; in assay [4], 0.898%; in assay [5], -7.43%; in assay [6], -5.73%.

Turning to `CCCn1c(=O)c2ccc(C(=O)NC(C)C)cc2n2c(=O)n(CC(=O)NCc3ccccc3Cl)nc12`, the activity change, negative = inhibition is 4.33% (inactive) in assay [1]; 2.57% in assay [2]; 1.92% in assay [3]; 6.44% in assay [4]; 8% in assay [5]; 4.03% in assay [6].

For `Oc1cc2c(cc1O)CN(C(=S)NCCc1ccc(Cl)cc1)CCC2`, the activity change, negative = inhibition was 143% (active) in assay [1]; -83% in assay [2]; 4.04% in assay [3]; -4.18% in assay [4]; -9.24% in assay [5]; 0.975% in assay [6].

In the case of `C[C@]12CCC[C@](C)(C(=O)O)C1[C@@H](O)[C@@H](O)C13CC(CCC12)C(CO)(O[C@@H]1O[C@H](CO)[C@@H](O)[C@H](O)[C@H]1O)C3` (stereo not given in full), the activity change, negative = inhibition in assay [1] was -23% (inactive); in assay [2], 0%; in assay [3] it was 1.76%; in assay [4], 7.4%; in assay [5], -7.28%; in assay [6] it was 3.45%.

For the molecule `CCOc1ccccc1CN1CCC(Cc2nc(-c3cccnc3)n[nH]2)C1` (stereo not given), the activity change, negative = inhibition is -5.67% (active) in assay [1]; -4.21% in assay [2]; -1.54% in assay [3]; -56.9% in assay [4]; -49.4% in assay [5]; -12.9% in assay [6].
